Results as given in the supplement of paper PMC8728848.
About 410 targets per protein were measured; listed, in parts, are those with the strongest signals and a random draw of the rest.

Columns and labels:
Assay in all cases: glycan array binding signal (z-score within array); higher = stronger binding
Conditions in all cases: glycan notation: IUPAC condensed, linker removed
[1] = biological target: Gal(b1-4)GlcNAc(b1-3)Gal(b1-4)GlcNAc(b1-3)Gal(b1-4)GlcNAc(b1-3)Gal(b1-4)GlcNAc(b1-3)Gal(b1-4)GlcNAc(b1-2)Man(a1-3)[Gal(b1-4)GlcNAc(b1-3)Gal(b1-4)GlcNAc(b1-3)Gal(b1-4)GlcNAc(b1-3)Gal(b1-4)GlcNAc(b1-3)Gal(b1-4)GlcNAc(b1-2)Man(a1-6)]Man(b1-4)GlcNAc(b1-4)[Fuc(a1-6)]GlcNAc
Summary of the method: (§1)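 Columns mapping to the same glycan were averaged after glycan names were converted to IUPAC-condensed notation. The data come from 3228 arrays in the Consortium for Functional Glycomics database, limited to those with an available protein sequence. Binding is reported as a within-array Z-score averaged across arrays of one protein sequence and across linkers.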

[2] = biological target: Gal(b1-4)GlcNAc(b1-3)Gal(b1-4)GlcNAc(b1-3)Gal(b1-4)GlcNAc(b1-3)Gal(b1-4)GlcNAc(b1-3)Gal(b1-4)GlcNAc(b1-2)[Gal(b1-4)GlcNAc(b1-3)Gal(b1-4)GlcNAc(b1-3)Gal(b1-4)GlcNAc(b1-3)Gal(b1-4)GlcNAc(b1-3)Gal(b1-4)GlcNAc(b1-6)]Man(a1-6)[Gal(b1-4)GlcNAc(b1-3)Gal(b1-4)GlcNAc(b1-3)Gal(b1-4)GlcNAc(b1-3)Gal(b1-4)GlcNAc(b1-3)Gal(b1-4)GlcNAc(b1-2)Man(a1-3)]Man(b1-4)GlcNAc(b1-4)[Fuc(a1-6)]GlcNAc
Summary of the method: as §1

[3] = biological target: Gal(b1-4)GlcNAc(b1-3)[Fuc(a1-3)GlcNAc(b1-6)]Gal(b1-4)Glc
Summary of the method: as §1

[4] = biological target: Gal(b1-4)GlcNAc(b1-6)[Gal(b1-4)GlcNAc(b1-3)]GalNAc
Summary of the method: as §1

Gal3S(b1-4)GlcNAc = biological target: Gal3S(b1-4)GlcNAc
Summary of the method: as §1

[5] = biological target: Gal3S(b1-4)[Fuc(a1-3)]GlcNAc6S
Summary of the method: as §1

Gal6P(b1-4)GlcNAc = biological target: Gal6P(b1-4)GlcNAc
Summary of the method: as §1

[6] = biological target: GalNAc(a1-3)GalNAc(a1-3)Gal(a1-4)Gal(b1-4)GlcNAc
Summary of the method: as §1

GalNAc(b1-4)GlcNAc = biological target: GalNAc(b1-4)GlcNAc
Summary of the method: as §1

[7] = biological target: Glc(a1-6)Glc(a1-6)Glc(a1-6)Glc
Summary of the method: as §1

[8] = biological target: GlcNAc(a1-4)Gal(b1-4)GalNAc
Summary of the method: as §1

[9] = biological target: GlcNAc(a1-4)Gal(b1-4)GlcNAc(b1-3)Gal(b1-4)GlcNAc(b1-3)Gal(b1-4)GlcNAc
Summary of the method: as §1

[10] = biological target: GlcNAc(b1-2)Man(a1-3)[GlcNAc(b1-4)][GlcNAc(b1-2)Man(a1-6)]Man(b1-4)GlcNAc(b1-4)[Fuc(a1-6)]GlcNAc
Summary of the method: as §1

GlcNAc(b1-3)Gal(b1-4)Glc = biological target: GlcNAc(b1-3)Gal(b1-4)Glc
Summary of the method: as §1

[11] = biological target: GlcNAc(b1-3)Gal(b1-4)GlcNAc(b1-2)Man(a1-3)[GlcNAc(b1-3)Gal(b1-4)GlcNAc(b1-2)Man(a1-6)]Man(b1-4)GlcNAc(b1-4)[Fuc(a1-6)]GlcNAc
Summary of the method: as §1

[12] = biological target: GlcNAc(b1-6)Gal(b1-4)GlcNAc
Summary of the method: as §1

GlcNAc(b1-6)GalNAc = biological target: GlcNAc(b1-6)GalNAc
Summary of the method: as §1

Man(b1-4)GlcNAc = biological target: Man(b1-4)GlcNAc
Summary of the method: as §1

[13] = biological target: Neu5Ac(a2-3)Gal(b1-3)GalNAc(b1-4)[Neu5Ac(a2-8)Neu5Ac(a2-3)]Gal(b1-4)Glc
Summary of the method: as §1

[14] = biological target: Neu5Ac(a2-3)Gal(b1-3)GlcNAc(b1-3)Gal(b1-3)GlcNAc
Summary of the method: as §1

[15] = biological target: Neu5Ac(a2-3)Gal(b1-3)GlcNAc(b1-3)GalNAc
Summary of the method: as §1

[16] = biological target: Neu5Ac(a2-3)Gal(b1-3)GlcNAc6S
Summary of the method: as §1

[17] = biological target: Neu5Ac(a2-3)Gal(b1-4)GlcNAc6S
Summary of the method: as §1

[18] = biological target: Neu5Ac(a2-3)Gal(b1-4)[Fuc(a1-3)]GlcNAc(b1-6)[Neu5Ac(a2-3)Gal(b1-3)]GalNAc
Summary of the method: as §1

[19] = biological target: Neu5Ac(a2-3)[GalNAc(b1-4)]Gal(b1-4)Glc
Summary of the method: as §1

[20] = biological target: Neu5Ac(a2-6)Gal(b1-4)GlcNAc(b1-3)Gal(b1-4)GlcNAc(b1-3)Gal(b1-4)GlcNAc
Summary of the method: as §1

[21] = biological target: Neu5Ac(a2-6)Gal(b1-4)GlcNAc(b1-3)GalNAc
Summary of the method: as §1

[22] = biological target: Neu5Ac(a2-6)GlcNAc(b1-4)GlcNAc(b1-4)GlcNAc
Summary of the method: as §1

[23] = biological target: Neu5Ac(a2-8)Neu5Ac(a2-3)[Gal(b1-3)GalNAc(b1-4)]Gal(b1-4)Glc
Summary of the method: as §1

[24] = biological target: Neu5Ac(b2-6)Gal(b1-4)GlcNAc
Summary of the method: as §1

B1: Threefoil (Haloarcula marismortui) (protein)
chain: GSSHHHHHHHHHHSSGLVPRGSHMGDGYYKLVARHSGKALDVENASTSDGANVIQYSYSGGDNQQWRLVDLGDGYYKLVARHSGKALDVENASTSDGANVIQYSYSGGDNQQWRLVDLGDGYYKLVARHSGKALDVENASTSDGANVIQYSYSGGDNQQWRLVDL
Question: With B1 as the binder, how does the “glycan array binding signal (z-score)” value [1] read?
Answer: The value was 2.83.

Question: And the “glycan array binding signal (z-score)” value [2]?
Answer: The value was 3.49.

Question: And the “glycan array binding signal (z-score)” value [3]?
Answer: The value was 3.85.

Question: And the “glycan array binding signal (z-score)” value [4]?
Answer: Its value is 0.738.

Question: What about the “glycan array binding signal (z-score)” value (Gal3S(b1-4)GlcNAc) of the same binder?
Answer: Its value is -0.158.

Question: And the “glycan array binding signal (z-score)” value [5]?
Answer: Its value is -0.038.

Question: What about the “glycan array binding signal (z-score)” value (Gal6P(b1-4)GlcNAc) of the same binder?
Answer: The value was -0.211.

Question: And the “glycan array binding signal (z-score)” value [6]?
Answer: The value was -0.227.

Question: And the “glycan array binding signal (z-score)” value (GalNAc(b1-4)GlcNAc)?
Answer: Its value is -0.003.

Question: What about the “glycan array binding signal (z-score)” value [7] of the same binder?
Answer: The value was -0.157.

Question: What about the “glycan array binding signal (z-score)” value [8] of the same binder?
Answer: The value was -0.271.

Question: And the “glycan array binding signal (z-score)” value [9]?
Answer: Its value is -0.208.

Question: What about the “glycan array binding signal (z-score)” value [10] of the same binder?
Answer: Its value is -0.223.

Question: And the “glycan array binding signal (z-score)” value (GlcNAc(b1-3)Gal(b1-4)Glc)?
Answer: Its value is -0.299.

Question: And the “glycan array binding signal (z-score)” value [11]?
Answer: Its value is -0.052.

Question: And the “glycan array binding signal (z-score)” value [12]?
Answer: Its value is 0.035.

Question: What about the “glycan array binding signal (z-score)” value (GlcNAc(b1-6)GalNAc) of the same binder?
Answer: The value was -0.181.

Question: What about the “glycan array binding signal (z-score)” value (Man(b1-4)GlcNAc) of the same binder?
Answer: The value was 0.763.

Question: And the “glycan array binding signal (z-score)” value [13]?
Answer: Its value is -0.245.

Question: And the “glycan array binding signal (z-score)” value [14]?
Answer: The value was -0.139.

Question: What about the “glycan array binding signal (z-score)” value [15] of the same binder?
Answer: Its value is -0.266.

Question: And the “glycan array binding signal (z-score)” value [16]?
Answer: The value was -0.17.

Question: And the “glycan array binding signal (z-score)” value [17]?
Answer: The value was -0.364.

Question: And the “glycan array binding signal (z-score)” value [18]?
Answer: Its value is 0.108.

Question: What about the “glycan array binding signal (z-score)” value [19] of the same binder?
Answer: Its value is -0.269.

Question: What about the “glycan array binding signal (z-score)” value [20] of the same binder?
Answer: The value was -0.154.

Question: And the “glycan array binding signal (z-score)” value [21]?
Answer: The value was -0.163.

Question: What about the “glycan array binding signal (z-score)” value [22] of the same binder?
Answer: Its value is -0.141.

Question: What about the “glycan array binding signal (z-score)” value [23] of the same binder?
Answer: Its value is -0.146.

Question: What about the “glycan array binding signal (z-score)” value [24] of the same binder?
Answer: Its value is -0.309.
